Records with an inconclusive call do not appear. A number with no mark means an inactive call. Calls come from the whole dose curve.

The test can be described thus: qHTS assay to identify small molecule agonists of the AP-1 signaling pathway - cell viability counter screen (AID 1159525). Note: nearly all actives have a fitted effect of over 55% in size. The note with it: ME-180 (cervical carcinoma) AP-1-bla cells viability, ATP luminescence, 5 h; series mostly up to 76.8 µM; viability change, negative = cytotoxic: at the top concentration. The source says: National Center for Advancing Translational Sciences [NCATS]
NIH Chemical Genomics Center [NCGC]
U.S. Environmental Protection Agency [EPA]
National Institutes of Environmental Health Sciences [NIEHS]
National Toxicology Program [NTP]
U.S. Food and Drug Administration [FDA]
Activator protein-1 (AP-1), a transcription factor, plays an important role in tumor genesis by regulating genes involved in cell proliferation, differentiation, apoptosis, and angiogenesis. AP-1 activity is induced by a complex network of signaling pathways that involves extracellular signals, such as growth factors. The AP-1 protein complex formed from c-Fos and c-Jun binding to the AP-1 response element results in transcriptional activation of genes containing such elements within their promoter.
Low molecular weight molecules have been discovered and developed to modulate various components of these signaling pathways, for example, MAP kinase inhibitors. However, many points of pathway modulation remain untested due to the lack of chemical probes making this signaling locus of general interest.
Using a beta-lactamase reporter-gene under control of the AP-1 response element, a cell-based assay [CellSensor(TM) AP-1-bla ME-180 developed by Invitrogen Corp.] was used to measure EGF-induced signaling. The Tox21 10K library compounds were measured for their ability to positively modulate the action of EC50 EGF on reporter gene activity. Compounds were screened in a 15-pt titration series in 1536-well format. The cytotoxicity of the Tox21 compound library against this cell line was tested in parallel by measuring the intra cellular ATP content in the same wells.
Tox21 Assay Protocol Summary:
2500 cells/5uL in Opti-MEM medium containing 0.5% dialyzed FBS, 0.1 mM NEAA, 1 mM sodium pyruvate and 10 mM HEPES was dispensed into 1536-well black wall/clear bottom plates using a Multidrop dispenser and cells were cultured at 37 degrees Celsius overnight. Next day 23 nL of compounds dissolved in DMSO, positive controls or DMSO were delivered to each well using a pin tool. The plates were incubated at 37 degrees Celsius for 5 hours. 1 uL of LiveBLAzerTM B/G FRET substrate (Solution A+B+C+D) was added to each well using a Flying Reagent Dispenser. After incubated at room temperature for 2.5 hours the plates were measured on an EnVision plate reader at Excitation 405nm, Emission1=460nm and Emission 2=530nm. The %Activity was determined from the ratio of 460nm/530nm.
After the plates were read for Beta-Lactamase assay on Envision; 3 ul Cell Titer Glo (Promega) was added to measure the cytotoxicity and the plates were then incubated at RT in dark for 30 min. The luminescence was read on ViewLux (Perkin Elmer, Shelton, CT) using 6 sec exposure. ViewLux data was expressed as relative luminescence units.
For primary data analysis, raw plate reads for each titration point were first normalized relative to […] EGF control (100%) and DMSO only wells (basal, 0%).
For primary data analysis for viability assay, raw plate reads for each titration point were first normalized Tetra n-octyl ammonium bromide control (-100%) and DMSO (control, 100%).
In general terms: In qHTS, concentration-response curves come from the screen itself.
For the molecule `CN(C)CCCCCCN(C)C`, the “viability change, negative = cytotoxic” value is 6.94%.

For the molecule `CC1=CC(=O)[C@H]2C[C@@H]1C2(C)C`, the “viability change, negative = cytotoxic” value was 0.47%.

Take `C[C@@H]1C[C@H]2[C@@H]3C[C@H](F)C4=CC(=O)C(Cl)=C[C@]4(C)[C@@]3(F)[C@@H](O)C[C@]2(C)[C@@]1(O)C(=O)CO`: the “viability change, negative = cytotoxic” value is -2.4% [at 35.3 µM].

For `CCCc1nn(C)c2c(=O)[nH]c(-c3cc(S(=O)(=O)N4CCN(C)CC4)ccc3OCC)nc12`, the “viability change, negative = cytotoxic” value is -9.93% [at 35.3 µM].

As to `O=S(=O)(O)c1cccc(S(=O)(=O)O)c1`, the “viability change, negative = cytotoxic” value was 0.675%.

As for `O=C(O)c1cn(C2CC2)c2cc(N3CCNCC3)c(F)cc2c1=O`, the “viability change, negative = cytotoxic” value was 3.11% [at 35.3 µM].

Consider `CCOC(=O)C(=O)CCCCCCl`, for which the “viability change, negative = cytotoxic” value is 6.22% [at 35.3 µM].

In the case of `CCCCCCC#CC(=O)OC`, the “viability change, negative = cytotoxic” value was 11.9%.

`CC1(C)OC[C@@H](COC(=O)CCc2ccc(OC[C@@H](O)CNCCNC(=O)N3CCOCC3)cc2)O1`: the “viability change, negative = cytotoxic” value is -0.026% [at 35.3 µM].

Regarding `C1CCC2=NCCCN2CC1`, the “viability change, negative = cytotoxic” value was -11.3%.

Regarding `CCOC(=O)COc1cc(-n2ncc(C(F)(F)F)c(C)c2=O)c(F)cc1Cl`, the “viability change, negative = cytotoxic” value is -6.66%.

With `C=CC(=O)OCCCl`, the “viability change, negative = cytotoxic” value is -20.7%.

As for `CCCC(C)C(=O)OCC` (stereo not given), the “viability change, negative = cytotoxic” value is -12.2%.

`CC(C)c1ccc2ncccc2c1`: the “viability change, negative = cytotoxic” value was -2.61%.

With `CC1=NN(c2cc(S(=O)(=O)O)ccc2Cl)C(=O)C1N=Nc1ccccc1` (stereo not given), the “viability change, negative = cytotoxic” value is -1%.

For the molecule `CCCCOCCOC(=O)CCCCCCCCC(=O)OCCOCCCC`, the “viability change, negative = cytotoxic” value is 4.19%.

On to `CC(=O)OCC(=O)[C@@]1(O)[C@H](C)C[C@H]2[C@@H]3CCC4=CC(=O)C=C[C@]4(C)[C@@]3(F)[C@@H](O)C[C@@]21C`, for which the “viability change, negative = cytotoxic” value is -4.26% [at 35.3 µM].

Turning to `CCOc1ccccc1OCC`, the “viability change, negative = cytotoxic” value is 3.08%.

For the molecule `CCC(C(=O)NC(=O)NC(C)=O)c1ccccc1` (stereo not given), the “viability change, negative = cytotoxic” value was -0.589% [at 35.3 µM].

Turning to `CC1=NN(c2cccc(S(=O)(=O)O)c2)C(=O)C1`, the “viability change, negative = cytotoxic” value is -3.37%.

Take `C=CN1CCCCCC1=O`: the “viability change, negative = cytotoxic” value is 2.78%.

Regarding `CN(C)C(=O)Oc1cccc([N+](C)(C)C)c1`, the “viability change, negative = cytotoxic” value is -0.681% [at 35.3 µM].

For the molecule `CN1CCN(c2cc3c(nn2)Oc2ccccc2N3C)CC1`, the viability change, negative = cytotoxic is 4.25% [at 15.8 µM].

In the case of `CC[N+](C)(CC)CCOC(=O)C1c2ccccc2Oc2ccccc21`, the “viability change, negative = cytotoxic” value was 8.26% [at 35.3 µM].

On to `CC/C=C\CCOC(C)OCC` (stereo not given), for which the “viability change, negative = cytotoxic” value is -3.16% [at 35.3 µM].

Turning to `CCCCOCCOC(=O)COc1cc(Cl)c(Cl)cc1Cl`, the “viability change, negative = cytotoxic” value was -1.2%.

As for `O=C(O)c1cc(C(=O)O)cc(C(=O)O)c1`, the “viability change, negative = cytotoxic” value is 3%.

`N[C@@H](CCC(=O)O)C(=O)O`: the “viability change, negative = cytotoxic” value was 5.67%.

In the case of `C[C@H]1[C@H](NC(=O)/C(=N/OC(C)(C)C(=O)O)c2csc(N)n2)C(=O)N1S(=O)(=O)O` (stereo in doubt), the “viability change, negative = cytotoxic” value was 0.508% [at 35.3 µM].

In the case of `CCOC(=O)C1=NOC(c2ccccc2)(c2ccccc2)C1`, the “viability change, negative = cytotoxic” value is 1.9%.

Take `C[N+]1(C)[C@@H]2CC(OC(=O)[C@H](CO)c3ccccc3)C[C@H]1[C@@H]1O[C@@H]12` (stereo not given in full): the “viability change, negative = cytotoxic” value is 0.143% [at 35.3 µM].

`Cc1ccc(-c2ccccc2C#N)cc1`: the “viability change, negative = cytotoxic” value was -2.81% [at 35.3 µM].

`CCCCCCCCN1CCCC1=O`: the “viability change, negative = cytotoxic” value is -5.15%.

As to `Cc1cccc(C)c1NC(=O)CC12CCCN1CCC2`, the “viability change, negative = cytotoxic” value was 0.087% [at 35.3 µM].

`NCCCC[C@H](N[C@@H](CCc1ccccc1)C(=O)O)C(=O)N1CCC[C@H]1C(=O)O`: the “viability change, negative = cytotoxic” value was -5.51% [at 35.3 µM].

For `O=C(CO)[C@@H](O)[C@H](O)[C@H](O)CO`, the “viability change, negative = cytotoxic” value is 2.48%.

Consider `COc1ccccc1OCC1CNC(=O)O1` (stereo not given), for which the “viability change, negative = cytotoxic” value is 5.39% [at 35.3 µM].

Consider `CCC(C)(CN(C)C)OC(=O)c1ccccc1` (stereo not given), for which the “viability change, negative = cytotoxic” value is 17.6% [at 35.3 µM].

As to `O=C(c1ccccc1)C1(O)CCCCC1`, the “viability change, negative = cytotoxic” value is 3.58%.

Take `NC(=O)N1c2ccccc2CC(=O)c2ccccc21`: the “viability change, negative = cytotoxic” value is 2.08% [at 35.3 µM].

These data come from PubChem BioAssay (Tox21).
